# This is a sample that favours compounds with a hit; in the whole collection about 4.4% have one here.
# D1 PAM: Potentiators of Human D1 Dopamine Receptor: qHTS. HEK293 TREx D1 cells, calcium flux, dopamine EC20 potentiation. AID 504651, 2011. D(1A) dopamine receptor (Homo sapiens), P21728. hit rate 0.036% among 360,000. potentiation, % at 10 µM; in the data active = potentiation above about 30%
# Target sequence (P21728 whole entry, looked up): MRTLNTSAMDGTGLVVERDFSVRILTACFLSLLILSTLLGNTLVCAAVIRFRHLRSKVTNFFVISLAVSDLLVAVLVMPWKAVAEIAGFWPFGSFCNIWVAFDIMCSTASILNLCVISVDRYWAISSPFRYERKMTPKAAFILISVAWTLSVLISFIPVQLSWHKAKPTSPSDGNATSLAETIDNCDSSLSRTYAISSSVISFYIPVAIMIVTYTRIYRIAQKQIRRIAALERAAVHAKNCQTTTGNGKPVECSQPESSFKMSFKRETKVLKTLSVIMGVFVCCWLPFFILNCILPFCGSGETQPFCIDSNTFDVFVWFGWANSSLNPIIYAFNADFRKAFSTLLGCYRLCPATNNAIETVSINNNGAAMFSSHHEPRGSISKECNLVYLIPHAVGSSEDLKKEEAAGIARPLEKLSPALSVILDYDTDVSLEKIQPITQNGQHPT
# D1 antagonist: Antagonist of Human D 1 Dopamine Receptor: qHTS. D(1A) dopamine receptor (Homo sapiens), P21728. HEK293 TREx D1 cells, calcium flux, dopamine EC80; active compounds read low. activity change, negative = inhibition, % at 10 µM. hit rate 3.2% among 360,000. AID 504652, 2011; in the data active = activity change below about -30%
#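 HEK293 T-REx cells expressing inducible, force-coupled D1 receptor; no-wash Ca dye, 30–90 min RT. Cmpd → 180 s read at 1 Hz → EC80 DA → 180 s read.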
# TRHR ag: qHTS for Small Molecule Agonists and Allosteric Enhancers of Human TRH Receptor: Primary Screen for Agonists | hit rate 0.18% among 360,000 | activation, % at 2 µM | TRHR cells, calcium flux fluo-8, FDSS agonist mode
#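 TRHR-expressing cells loaded with fluo-8 calcium dye; 23 nL library compound pin-transferred, kinetic FDSS fluorescence (Ex 480/Em 530) recorded about 180 s for agonist-induced calcium release, before a 10 nM TRH EC20 addition for potentiator mode.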
# TRHR PAM: qHTS for Small Molecule Agonists and Allosteric Enhancers of Human TRH Receptor: Primary Screen for Enhancers | Thyrotropin-releasing hormone receptor (Homo sapiens), P34981 | TRHR cells, fluo-8 calcium fluorescence, EC20 TRH enhancement | enhancement, % at 2 µM | hit rate 0.66% among 360,000 | AID 493056, 2011; in the data active = enhancement above about 30%
#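 Enhancer read-out: after compound pinning and an initial kinetic agonist-mode read, an EC20 of TRH (10 nM final) was injected and fluo-8 calcium signal (Ex 480/Em 530) followed at 1 s/cycle for 100 cycles in TRHR-expressing cells.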
# USP1-UAF1 inh: Inhibitors of USP1/UAF1: Primary Screen. Potency, µM (top dose mostly 57.1 µM), actives largely listed as inhibitors. recombinant USP1/UAF1, Ub-Rhodamine cleavage fluorescence. Ubiquitin carboxyl-terminal hydrolase 1 (Homo sapiens), O94782. hit rate 0.23% among 390,000; active = well fitted inhibition curve with a large enough effect; inconclusive = small, poorly fitted or top-dose-only effect; inactive = no such curve, though single readings can be large or run the other way; also: nearly all actives have a fitted effect of over 60% in size
#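 High-throughput fluorogenic screen: 1nM USP1/UAF1 complex, Ub-Rho substrate 150nM final, 50mM HEPES pH 7.8 with 0.5mM EDTA, 0.1 mg/ml BSA, 1mM TCEP and 0.01% Tween-20.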
# D1 agonist: Allosteric Agonists of the Human D1 Dopamine Receptor: qHTS | D(1A) dopamine receptor (Homo sapiens), P21728 | HEK293 T-REx D1 cells, calcium flux, agonist mode | activation, % at 2 µM | hit rate 1% among 360,000 | AID 504660, 2011
#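 Tetracycline-induced HEK293 TREx D1 cells, force-coupled to calcium signalling, were dye-loaded with a no-wash calcium kit. Compound was pin-added after a 10 s baseline. Fluorescence was read kinetically at 1 cycle/s for 180 s, with calcium rises flagged as agonism.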
# Hits are given with their value; - = inactive; ? = inconclusive; . = not tested or not shown. Rule as the data show it, unless noted: active = activation above about 30%; inactive = the rest.
SMILES,D1 PAM,D1 antagonist,TRHR ag,TRHR PAM,USP1-UAF1 inh,D1 agonist
CC(=O)Nc1ccc(NC(=O)CCCn2nc(C)c3sc4ccccc4c3c2=O)cc1,-,-,-,-,-,-
Cc1cc2c(s1)c1cnn(Cc3ccc(F)c(C)c3)c(=O)c1n2C,-,-,-,-,.,-
CCOC(=O)c1ccc(NC(=O)N2CCc3ccccc32)cc1,-,-,-,-,-,-
Cn1cccc1CNC(=S)Nc1ccccc1F,-,-,-,-,-,-
CC1=C(C(=O)Nc2cccc(C(F)(F)F)c2)C2(CCCCCC2)OC1=O,-,-,-,-,-,32
CCN1C=CC2=C(C#N)C(N)C(C#N)(C#N)C(c3ccccc3C(F)(F)F)C2C1 (centres undefined),-,-,-,-,?,33.7
Cc1sc(N/N=C/c2cccnc2)nc1-c1ccc(Cl)cc1,-,-33.1,-,-,-,-
CCc1cnc2c(c1SCC(=O)c1ccc(Cl)cc1)c(=O)n(C)c(=O)n2C,-,.,-,-,?,-
CCSc1nsc(NC(=O)Nc2ccccc2Cl)n1,.,.,.,.,-,.
O=C(CCN1CCN(c2ccccc2)CC1)c1ccc(Br)cc1,-,-30.1,-,-,-,-
O=C(CSc1n[nH]c(-c2ccccc2Cl)n1)NCc1ccc(F)cc1,-,-,-,-,-,-
CC(=O)OC1=CN(Cc2ccccc2)S(=O)(=O)c2ccccc21,-,-,-,-,-,-
Cc1ccccc1OCC(=O)N(Cc1cccs1)C1CCS(=O)(=O)C1 (centres undefined),-,-,-,-,-,-
COc1ccc(Cn2c(-c3ccc(C)cc3)nc3c(c(=O)c4ccccc4n3C)c2=O)cc1,-,-,-,-,?,39.0
CC(C)(C)OC(=O)Cc1nnc(C(C(=O)OCc2ccccc2)c2ccccc2)s1 (centres undefined),-,-,-,-,.,-
O=C(NCCc1ccc(Cl)cc1)c1nnc(Cc2ccc(F)cc2)o1,-,-,-,-,-,-
CSc1ccccc1NC(=O)Nc1cccc(Cl)c1,-,-40.1,-,-,-,-
CCN(CC)C(=O)c1ccc(COc2ccc(Cl)c(C)c2)o1,-,-31,-,-,-,-
COC(=O)c1c(N)nc(C)n1-c1ccc(OC)cc1,41,-,-,-,-,-
Cc1cc(NC(=O)COC(=O)CCCOc2ccc(Cl)cc2C)no1,-,-30,-,-,-,-
COc1ccccc1N1CCN(CCCNC(=O)c2cnn(-c3ccccc3)c2C2CCN(C(=O)OC(C)(C)C)CC2)CC1,-,-,-,-,-,-
CCCCSCCCNC(=O)c1cc(-c2cccnc2)nc2ccc(S(=O)(=O)N3CCC(C)CC3)cc12,-,-,-,-,-,-
COc1ccc(S(=O)(=O)Cc2ccc(C(=O)NCCc3ccc(S(N)(=O)=O)cc3)o2)cc1,-,-34.8,-,-,-,-
Cc1ccc(C)c(-n2c(CCC(=O)O)ccc2-c2ccc(Cl)cc2)c1,-,-32,-,-,-,-
CC(Oc1ccc(Cl)cc1)C(=O)NCCCn1ccnc1 (centres undefined),-,-,-,-,-,-
SMILES,D1 PAM,D1 antagonist,TRHR ag,TRHR PAM,USP1-UAF1 inh,D1 agonist
O=C(N/N=C/c1ccc(Cl)cc1Cl)c1cccc(N2CCCC2=O)c1,-,-,-,30,-,-
Oc1ccc(Nc2nc(-c3ccc(O)cc3)cs2)cc1,-,-32,-,-,-,41
CCOC(=O)/C=C/C(=O)OCC(=O)Nc1ccc([N+](=O)[O-])cc1,-,-33,-,-,-,-
COc1ccc(C)cc1Nc1n[n+](-c2ccccc2)c(-c2cc(OC)c(OC)cc2Br)s1,-,-,-,-,-,-
COc1cc(C(=O)NCC(=O)NCCN2C(=O)S/C(=C\c3ccccc3Cl)C2=O)cc(OC)c1OC,-,-,-,30.7,-,-
COc1ccc(C2c3[nH]c4ccc(OC)cc4c3CCN2C(=O)Nc2ccccc2)cc1 (centres undefined),-,-,-,-,-,-
O=C(NC1CCCCCC1)C1CCN(C(=O)N2CCOc3ccc(Cl)cc32)CC1,-,-,-,-,-,-
COc1cc(C(=O)OCCNC(=O)c2ccncc2)cc(OC)c1OC,-,-39,-,-,-,-
Cc1cc(C)cc(OCCn2c(C3CC(=O)N(c4ccccc4Cl)C3)nc3ccccc32)c1 (centres undefined),-,-,-,-,-,-
COc1ccc(CCNC(=O)C(=O)Nc2ccc(C)c(C)c2)cc1,-,-,-,32,-,-
CS(=O)(=O)Nc1ccc(C2=NN(C(=O)c3cccc(F)c3)C(c3cccs3)C2)cc1 (centres undefined),-,-,-,-,-,-
O=C(Cn1nc(Cc2cccnc2)c2ccccc2c1=O)Nc1cccc(C(F)(F)F)c1,-,-,-,-,-,-
CSc1ncc2c(n1)-c1ccccc1N(Cc1ccc(Cl)cc1)S2(=O)=O,-,-,-,-,-,-
N#C/C(=N\Nc1cccc(C(F)(F)F)c1)C(=O)c1ccsc1,-,-32.4,-,-,-,-
Cc1ccc(C)c(N2CCN(C(=O)C3CCC(CNS(=O)(=O)c4ccc(Br)s4)CC3)CC2)c1 (centres undefined),-,-,-,-,-,-
COc1ccc(C(NC(=O)c2ccc(F)cc2)c2ccccc2)cc1 (centres undefined),-,-,-,-,-,-
Cc1cc(O)c(C(c2ccc(F)cc2)N2CCN(c3ccccc3)CC2)c(=O)n1Cc1ccco1 (centres undefined),-,-,-,-,-,-
OC(CN1CCCCC1)Cn1c2ccccc2c2cc(Br)ccc21 (centres undefined),-,-63,-,-,-,45
CCOc1ccc(Nc2sc(C(=O)c3ccc(F)cc3)c(N)c2S(=O)(=O)c2ccc(C)cc2)cc1,-,-41,-,-,-,48
COc1cccc(CCNC(=O)c2cnc3sc(N4CCCC4)nn3c2=O)c1,-,-,-,-,-,-
COc1ccccc1CNC(=O)c1cn(C)c2ccc(S(=O)(=O)N3CCC(C)CC3)cc2c1=O,-,-,-,-,-,-
O=C(CN1CCCCCC1)Nc1ccc(Oc2ccccc2)cc1,-,-38,-,-,-,67
C=CCN1C=CC(=CC=C(C#N)C#N)C=C1,-,-,46,-,-,96
O=C(Nc1ccccc1)c1ccc(-c2ccccc2)s1,-,-,-,-,-,51
CCCCOc1ccc(C(=O)Nc2ccc(N3CCN(C)CC3)cc2)cc1,-,-73,-,-,-,-

# Assay outcomes deposited in PubChem BioAssay by National Center for Advancing Translational Sciences (NCATS).
